From article PMC5913336, “True equilibrium measurement of transcription factor-DNA binding affinities using automated polarization microscopy”
pKd: −log10 of the molar value.

target: T1, Br (Drosophila melanogaster, UniProt Q24206 697-775); experiment: FP; 33 mM phosphate pH 7.0, 90 mM NaCl, 0.01% Tween 20, 0.1 mM DTT, 0.5% agarose; room temperature; details: tags: N-GST (pGEX-6P-1, kept); dsDNA, one strand shown
T1 sequence: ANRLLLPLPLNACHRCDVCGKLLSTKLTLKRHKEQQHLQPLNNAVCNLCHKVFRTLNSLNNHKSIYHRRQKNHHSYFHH

Sequence | binding signal
GGAATTAGAAACC | 1.42 Kd / Kd of best base at the position
GGAATTATAAAAC | 59.2 Kd / Kd of best base at the position
GGAATTCGAAAAC | > 1590 Kd / Kd of best base at the position
GGAATTAGAAATC | 1.02 Kd / Kd of best base at the position
GGAATTAGTAAAC | 6.81 Kd / Kd of best base at the position
GTAATTAGAAAAC | 2.7 Kd / Kd of best base at the position
GGAATTACAAAAC | 109 Kd / Kd of best base at the position

target: T2, Hb (Drosophila melanogaster, UniProt P05084 225-364); experiment: as above; details: tags: N-GST (pGEX-6P-1, kept); dsDNA, one strand shown
T2 sequence: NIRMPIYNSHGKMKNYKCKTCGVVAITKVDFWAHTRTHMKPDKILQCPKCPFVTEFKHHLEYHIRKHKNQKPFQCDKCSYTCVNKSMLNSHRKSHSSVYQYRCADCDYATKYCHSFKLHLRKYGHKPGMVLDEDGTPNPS

Sequence | binding signal | pKd
AGTTTTTTATGC | 1.04 Kd / Kd of best base at the position | –
AGTTTTTTACGC | 1.61 Kd / Kd of best base at the position | –
AGTTTTTTAGGT | 1.01 Kd / Kd of best base at the position | –
AGTTTTTGAGGC | 8.32 Kd / Kd of best base at the position | –
AGTTTTTTAGGC | – | ~7.90
AGTTTTTTAAGC | 1.31 Kd / Kd of best base at the position | –
CGTTTTTTAGGC | 1.23 Kd / Kd of best base at the position | –
AGTTGTTTAGGC | 9.25 Kd / Kd of best base at the position | –
AGTGTTTTAGGC | 6.19 Kd / Kd of best base at the position | –
AGTTTTTTAGGG | 1.25 Kd / Kd of best base at the position | –
AGTTATTTAGGC | 10.2 Kd / Kd of best base at the position | –
AGTTTATTAGGC | 11 Kd / Kd of best base at the position | –
AGTTTGTTAGGC | 11.9 Kd / Kd of best base at the position | –
AGTTTTTCAGGC | 10.3 Kd / Kd of best base at the position | –
AGTTCTTTAGGC | 13.1 Kd / Kd of best base at the position | –
AGTTTTTTTGGC | 6.04 Kd / Kd of best base at the position | –

Sequence | binding signal | pKd
ACTTTTTTAGGC | 1.03 Kd / Kd of best base at the position | –
ATTTTTTTAGGC | 1.03 Kd / Kd of best base at the position | –
AGTTTTTTAGGA | 1.46 Kd / Kd of best base at the position | –
AGCTTTTTAGGC | 2.23 Kd / Kd of best base at the position | –
AGTTTTTTGGGC | 6.22 Kd / Kd of best base at the position | –
AGTTTTTTAGAC | 1.59 Kd / Kd of best base at the position | –
TGTTTTTTAGGC | 1.1 Kd / Kd of best base at the position | –
GGTTTTTTAGGC | 1.46 Kd / Kd of best base at the position | –
AGTTTTTTCGGC | 5.64 Kd / Kd of best base at the position | –
AGTTTTCTAGGC | 15 Kd / Kd of best base at the position | –
AGTTTTTTAGCC | 1.11 Kd / Kd of best base at the position | –
AGTATTTTAGGC | 8.15 Kd / Kd of best base at the position | –
AGTTTTATAGGC | 9.8 Kd / Kd of best base at the position | –
AGTCTTTTAGGC | 8.66 Kd / Kd of best base at the position | –
AGTTTCTTAGGC | 9.31 Kd / Kd of best base at the position | –
AGTTTTTAAGGC | 9.25 Kd / Kd of best base at the position | –
